Experimental data taken from PubChem BioAssay AID651724 (National Center for Advancing Translational Sciences (NCATS), 2012).
Hit rate of the full screen: of about 340,000 compounds, about 1,700 (0.5%) were called active. Roughly 2% stayed inconclusive and do not appear here. No stated cut-off is given here; in the data, active means activity change below about -65%; inconclusive means mostly about -30% to -63%; inactive means weaker than that. For the sample, actives were picked, then their nearest neighbours and some compounds at random.

Test system: CtBP / adenovirus E1A interaction (AlphaScreen)
Experiment: qHTS Assay for Inhibitors of the CtBP/E1A Interaction
Conditions: AlphaScreen GST-E1A/His-CtBP binding, 1536-well; active compounds read low
Summary of the method: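 AlphaScreen with 125 nM GST-E1A and 125 nM His-CtBP (5X stocks) in Tris pH 8.0, 300 mM NaCl, BSA, Tween 20, TCEP. Compounds preincubated 2 h at 37 deg C, then glutathione donor/nickel acceptor beads added for 1 h at 37 deg C in dark.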
On the % scale 0 is the no-effect control and ±100 the full control effect.

Q: How did the activity change turn out when `CC1(C(=O)NS(=O)(=O)c2ccc(Cl)cc2)CCN1C(=O)CC1CCCC1` (stereo unspecified) was run?
A: 2.24% (inactive)

Q: How did the activity change turn out when `O=C(N/N=C/c1cc([N+](=O)[O-])ccc1O)/C(=C\c1cccs1)NC(=O)c1ccccc1` was run?
A: -94.1% (active)

Q: `CCN(CC)CCCN=Cc1c(O)n(-c2ccc(C)cc2)c(=O)c2ccccc12` was tested. Which activity change did it give?
A: -3% (inactive)

Q: Which activity change does the source give for `COc1cccc(/C=N/NC(=O)c2[nH]nc3c2CCc2ccccc2-3)c1O` here?
A: -67.1% (active)

Q: How did the activity change turn out when `CC(=O)Nc1cc(-c2ccccc2F)cn2c(-c3cccc(C(F)(F)F)c3)cnc12` was run?
A: -8.33% (inactive)

Q: With `O=C(COc1ccccc1F)Nc1nc(-c2ccccn2)cs1` as the molecule, how does the activity change read?
A: -89% (active)

Q: How did the activity change turn out when `COc1ccc(CC(N)c2csc(NC(=O)Nc3ccc(C(C)C)cc3)n2)cc1` (stereo unspecified) was run?
A: -13.2% (inactive)

Q: With `Cc1ccsc1C(=O)N/N=C/c1ccc([N+](=O)[O-])cc1` as the molecule, how does the activity change read?
A: -4.19% (inactive)

Q: For `CCCCCCCCN1C(=O)[C@H](CC(=O)NCc2cccc3ccccc23)C[C@@]2(C(=O)OC)CCCCC=C12`, which activity change is on record?
A: -7.91% (inactive)

Q: Which activity change does the source give for `Clc1cccc(Cc2c(-c3cccc(Cl)c3)nc3ccc(Cl)cn23)c1` here?
A: 0.333% (inactive)

Q: With `Cc1ccc(-n2c(SCC(=O)NCCC3=CCCCC3)nc3n[nH]c(C)c3c2=N)cc1Cl` as the molecule, how does the activity change read?
A: -20.7% (inactive)

Q: Which activity change does the source give for `CCOC(=O)N1CCN(C(=O)C(C)NC(=O)c2ccco2)CC1` (stereo unspecified) here?
A: -2.35% (inactive)

Q: For `CCCOc1ccc(F)cc1-c1cc(C(=O)Nc2ccc(F)c(Cl)c2)[nH]n1`, which activity change is on record?
A: 2.38% (inactive)

Q: Which activity change does the source give for `CC(C)(C)OC(=O)NCCCCCNC(=O)c1[nH]cnc1C(=O)Nc1nccs1` here?
A: -77% (active)

Q: `O=C1c2ccccc2C(=O)N1CCCCCCN1C(=O)c2ccccc2C1=O` was tested. Which activity change did it give?
A: 6.03% (inactive)

Q: `OC[C@@H]1CN(Cc2ccc(-c3ccccc3)cc2)C[C@H](n2cnc3c(NC4CCCC4)ncnc32)O1` was tested. Which activity change did it give?
A: -10.7% (inactive)

Q: Which activity change does the source give for `CC1CCCC(NC(=O)COC(=O)c2ccccc2C(=O)N(C)C2CCCCC2)C1C` (stereo unspecified) here?
A: -2.61% (inactive)

Q: Which activity change does the source give for `CCCCN1C[C@H](c2ccc(Br)cc2)[C@@H](CC(=O)Nc2ccc(Br)cc2)C1=O` here?
A: -4.21% (inactive)

Q: How did the activity change turn out when `CC(C)Sc1ncnc2c1cnn2-c1ccccc1` was run?
A: 0.575% (inactive)

Q: For `CC1CCN(C(=O)CSc2nnc(-c3ccco3)n2N)CC1`, which activity change is on record?
A: 1.76% (inactive)

Q: Which activity change does the source give for `COCCCNc1ccn2nc(-c3ccc(CC(C)C)cc3)cc2n1` here?
A: 4.88% (inactive)

Q: With `CN(Cc1cn(Cc2ccc(C(F)(F)F)cc2)nn1)C1CN(Cc2cn(Cc3ccc(C(F)(F)F)cc3)nn2)S(=O)(=O)C1` (stereo unspecified) as the molecule, how does the activity change read?
A: 3.64% (inactive)

Q: `Cc1cc([N+](=O)[O-])c(NC2CCCCC2)c([N+](=O)[O-])c1` was tested. Which activity change did it give?
A: -67.5% (active)

Q: Which activity change does the source give for `COc1cccc(NC(=S)NCCCN2CCOCC2)c1` here?
A: 5.66% (inactive)

Q: `CCN(CC)C(=O)C1=C(C)N(Cc2ccccc2)C(=O)C(CC(=O)NC(c2ccccc2)c2ccccc2)C1` (stereo unspecified) was tested. Which activity change did it give?
A: -5.91% (inactive)

Q: `Oc1ccc(/C=N/Nc2ccc(C(F)(F)F)cn2)cc1O` was tested. Which activity change did it give?
A: -14% (inactive)
